From PMC7862700, “An all-to-all approach to the identification of sequence-specific readers for epigenetic DNA modifications on cytosine”

Assays:
Test in all cases: DAPPL (digital affinity profiling via proximity ligation, sequencing); 10 mM Tris-HCl pH 7.5, 50 mM NaCl, 1 mM DTT, 4% glycerol, room temperature, 30 min; GST-TFs on glutathione beads, 16-mer random dsDNA library, 0.1% formaldehyde crosslink after washing; high values mean tight binding
[1] = target: T1, FLI1 (Homo sapiens, UniProt Q01543 1-452); conditions: protein: recombinant; tags: N-terminal GST; dsDNA, one strand shown
T1 sequence: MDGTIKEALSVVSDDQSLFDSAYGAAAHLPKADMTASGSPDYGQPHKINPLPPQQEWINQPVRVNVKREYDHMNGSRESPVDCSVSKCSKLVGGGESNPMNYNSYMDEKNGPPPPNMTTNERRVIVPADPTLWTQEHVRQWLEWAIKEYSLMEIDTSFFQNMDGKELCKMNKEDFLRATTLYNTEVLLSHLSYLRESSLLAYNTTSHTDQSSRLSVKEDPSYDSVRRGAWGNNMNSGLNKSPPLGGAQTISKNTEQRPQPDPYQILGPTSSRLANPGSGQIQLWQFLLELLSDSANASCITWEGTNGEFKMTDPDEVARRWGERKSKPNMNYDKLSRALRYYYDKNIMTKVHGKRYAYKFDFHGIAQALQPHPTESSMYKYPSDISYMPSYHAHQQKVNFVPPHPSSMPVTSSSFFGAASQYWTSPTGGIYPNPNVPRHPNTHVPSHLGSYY
In short: (§1)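 Each value of binding signal is a hexamer's read frequency for a factor divided by the same hexamer's frequency in the tag-only sample. Barcoded, bead-captured GST fusions of human transcription factors made in yeast were pooled with that sample and incubated with 200 nmole of a random double-stranded 16-mer DNA library in Tris/NaCl/DTT/glycerol buffer at room temperature for 30 min. Washing, 0.1% formaldehyde crosslinking, proximity ligation, PCR and Illumina NextSeq500 sequencing followed.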

[2] = target: T2, ELK1 (Homo sapiens, UniProt P19419 1-428); conditions: protein: recombinant; tags: N-terminal GST; dsDNA, one strand shown
T2 sequence: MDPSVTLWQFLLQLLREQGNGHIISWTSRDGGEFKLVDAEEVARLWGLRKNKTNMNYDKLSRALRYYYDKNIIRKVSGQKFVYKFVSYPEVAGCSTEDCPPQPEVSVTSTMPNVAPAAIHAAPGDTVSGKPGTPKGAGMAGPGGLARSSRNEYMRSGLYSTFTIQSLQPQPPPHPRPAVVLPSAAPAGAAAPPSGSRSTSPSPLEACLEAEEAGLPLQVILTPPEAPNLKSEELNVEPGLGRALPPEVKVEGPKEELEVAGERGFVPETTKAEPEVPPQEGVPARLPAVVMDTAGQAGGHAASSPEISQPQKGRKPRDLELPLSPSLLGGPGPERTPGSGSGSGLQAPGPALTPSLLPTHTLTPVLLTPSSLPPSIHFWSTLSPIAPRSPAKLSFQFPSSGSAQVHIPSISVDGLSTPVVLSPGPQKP
In short: as §1

[3] = target: T3, GABPA (Homo sapiens, UniProt Q06546 1-454); conditions: protein: recombinant; tags: N-terminal GST; dsDNA, one strand shown
T3 sequence: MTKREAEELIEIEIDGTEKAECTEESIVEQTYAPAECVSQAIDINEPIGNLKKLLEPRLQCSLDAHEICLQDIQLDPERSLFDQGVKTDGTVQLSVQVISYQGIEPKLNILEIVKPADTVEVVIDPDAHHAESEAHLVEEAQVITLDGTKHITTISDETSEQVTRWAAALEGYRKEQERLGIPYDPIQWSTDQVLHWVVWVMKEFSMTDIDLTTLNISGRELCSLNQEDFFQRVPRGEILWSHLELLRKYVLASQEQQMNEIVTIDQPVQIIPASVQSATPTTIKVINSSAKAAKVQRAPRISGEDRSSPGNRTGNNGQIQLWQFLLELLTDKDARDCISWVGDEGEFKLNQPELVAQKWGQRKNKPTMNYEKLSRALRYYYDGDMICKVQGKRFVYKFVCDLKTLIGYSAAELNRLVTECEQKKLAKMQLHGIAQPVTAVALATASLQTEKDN
In short: as §1

[4] = target: T4, ERG (Homo sapiens, UniProt P11308 1-479); conditions: protein: recombinant; tags: N-terminal GST; dsDNA, one strand shown
T4 sequence: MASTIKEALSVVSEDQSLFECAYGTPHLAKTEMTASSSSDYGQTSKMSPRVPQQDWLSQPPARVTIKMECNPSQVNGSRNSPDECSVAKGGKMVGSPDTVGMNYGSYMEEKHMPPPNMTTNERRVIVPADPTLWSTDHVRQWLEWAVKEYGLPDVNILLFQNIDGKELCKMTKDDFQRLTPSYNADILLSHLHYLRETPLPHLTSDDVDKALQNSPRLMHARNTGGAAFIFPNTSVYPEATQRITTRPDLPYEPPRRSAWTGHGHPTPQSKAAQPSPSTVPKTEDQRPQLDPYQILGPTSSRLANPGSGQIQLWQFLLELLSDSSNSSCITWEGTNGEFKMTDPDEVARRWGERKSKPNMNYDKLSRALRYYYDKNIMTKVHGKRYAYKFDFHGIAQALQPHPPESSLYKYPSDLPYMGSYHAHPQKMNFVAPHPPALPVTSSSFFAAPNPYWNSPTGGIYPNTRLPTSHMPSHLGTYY
In short: as §1

[5] = target: ELF1 (Homo sapiens, UniProt P32519 1-619); conditions: protein: recombinant; tags: N-terminal GST; dsDNA, one strand shown
In short: as §1

[6] = target: T5, EHF (Homo sapiens, UniProt Q9NZC4 1-300); conditions: protein: recombinant; tags: N-terminal GST; dsDNA, one strand shown
T5 sequence: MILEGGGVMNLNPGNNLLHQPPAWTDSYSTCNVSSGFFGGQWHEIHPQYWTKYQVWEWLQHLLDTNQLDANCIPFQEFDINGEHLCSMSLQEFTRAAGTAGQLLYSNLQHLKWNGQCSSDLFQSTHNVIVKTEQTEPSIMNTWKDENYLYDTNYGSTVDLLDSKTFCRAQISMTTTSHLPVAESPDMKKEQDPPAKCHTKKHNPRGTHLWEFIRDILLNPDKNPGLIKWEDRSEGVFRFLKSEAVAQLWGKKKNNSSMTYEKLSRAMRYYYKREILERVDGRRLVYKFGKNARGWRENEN
In short: as §1

[7] = target: SPI1 (Homo sapiens, UniProt P17947 1-270); conditions: protein: recombinant; tags: N-terminal GST; dsDNA, one strand shown
In short: as §1

[8] = target: SPIB (Homo sapiens, UniProt Q01892 1-262); conditions: protein: recombinant; tags: N-terminal GST; dsDNA, one strand shown
In short: as §1

[9] = target: T6, FEV (Homo sapiens, UniProt Q99581 1-238); conditions: protein: recombinant; tags: N-terminal GST; dsDNA, one strand shown
T6 sequence: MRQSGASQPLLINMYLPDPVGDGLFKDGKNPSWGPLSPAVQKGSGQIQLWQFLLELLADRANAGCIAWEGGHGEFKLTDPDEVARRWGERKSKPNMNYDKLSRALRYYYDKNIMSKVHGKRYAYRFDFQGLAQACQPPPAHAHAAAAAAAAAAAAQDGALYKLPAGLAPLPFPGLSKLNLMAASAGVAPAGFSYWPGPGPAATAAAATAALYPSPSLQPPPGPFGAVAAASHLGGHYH
In short: as §1

[10] = target: ETV5 (Homo sapiens, UniProt P41161 1-510); conditions: protein: recombinant; tags: N-terminal GST; dsDNA, one strand shown
In short: as §1

[11] = target: HSF1 (Homo sapiens, UniProt Q00613 1-529); conditions: protein: recombinant; tags: N-terminal GST; chain copies: 3; dsDNA, one strand shown
In short: as §1

[12] = target: T7, SPIC (Homo sapiens, UniProt Q8N5J4 1-248); conditions: protein: recombinant; tags: N-terminal GST; dsDNA, one strand shown
T7 sequence: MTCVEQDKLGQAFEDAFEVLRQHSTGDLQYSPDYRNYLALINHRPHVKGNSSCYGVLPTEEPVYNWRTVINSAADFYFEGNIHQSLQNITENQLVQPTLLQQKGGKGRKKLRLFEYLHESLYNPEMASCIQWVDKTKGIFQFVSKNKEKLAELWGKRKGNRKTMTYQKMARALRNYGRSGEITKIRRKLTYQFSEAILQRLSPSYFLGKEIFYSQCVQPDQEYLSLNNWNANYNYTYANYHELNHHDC
In short: as §1

[13] = target: ELF4 (Homo sapiens, UniProt Q99607 1-663); conditions: protein: recombinant; tags: N-terminal GST; dsDNA, one strand shown
In short: as §1

[14] = target: T8, ELK4 (Homo sapiens, UniProt P28324-2 1-405); conditions: protein: recombinant; tags: N-terminal GST; dsDNA, one strand shown
T8 sequence: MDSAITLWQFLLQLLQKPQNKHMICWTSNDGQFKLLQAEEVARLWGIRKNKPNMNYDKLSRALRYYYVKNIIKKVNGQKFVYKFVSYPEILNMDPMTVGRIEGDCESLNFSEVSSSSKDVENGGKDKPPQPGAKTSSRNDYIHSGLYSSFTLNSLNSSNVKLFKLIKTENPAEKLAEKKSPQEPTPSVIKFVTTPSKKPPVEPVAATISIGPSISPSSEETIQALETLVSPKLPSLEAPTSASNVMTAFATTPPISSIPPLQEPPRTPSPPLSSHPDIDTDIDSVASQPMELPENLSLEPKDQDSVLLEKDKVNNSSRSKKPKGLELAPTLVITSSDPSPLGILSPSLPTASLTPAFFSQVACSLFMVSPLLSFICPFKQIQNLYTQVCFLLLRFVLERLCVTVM
In short: as §1

[15] = target: T9, ETV2 (Homo sapiens, UniProt O00321 1-342); conditions: protein: recombinant; tags: N-terminal GST; dsDNA, one strand shown
T9 sequence: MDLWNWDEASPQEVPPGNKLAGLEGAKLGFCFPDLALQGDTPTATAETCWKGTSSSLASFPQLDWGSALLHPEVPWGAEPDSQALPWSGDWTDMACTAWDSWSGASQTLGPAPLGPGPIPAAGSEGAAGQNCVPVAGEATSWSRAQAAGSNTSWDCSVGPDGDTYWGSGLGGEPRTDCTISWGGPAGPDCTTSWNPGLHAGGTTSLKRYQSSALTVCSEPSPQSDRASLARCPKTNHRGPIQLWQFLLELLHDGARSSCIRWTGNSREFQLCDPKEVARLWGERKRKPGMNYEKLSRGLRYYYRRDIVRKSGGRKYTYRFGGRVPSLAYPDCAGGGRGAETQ
In short: as §1

[16] = target: T10, ELF3 (Homo sapiens, UniProt P78545 1-371); conditions: protein: recombinant; tags: N-terminal GST; dsDNA, one strand shown
T10 sequence: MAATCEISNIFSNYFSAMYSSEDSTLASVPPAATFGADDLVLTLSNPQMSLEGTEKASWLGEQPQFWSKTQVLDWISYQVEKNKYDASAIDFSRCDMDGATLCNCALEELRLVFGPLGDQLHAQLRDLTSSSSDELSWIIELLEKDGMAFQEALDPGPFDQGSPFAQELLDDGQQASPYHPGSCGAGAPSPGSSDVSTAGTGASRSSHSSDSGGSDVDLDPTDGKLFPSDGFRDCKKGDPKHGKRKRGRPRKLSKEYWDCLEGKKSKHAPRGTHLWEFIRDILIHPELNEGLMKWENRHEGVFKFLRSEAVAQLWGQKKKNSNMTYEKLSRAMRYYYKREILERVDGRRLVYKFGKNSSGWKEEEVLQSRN
In short: as §1

[17] = target: CRX (Homo sapiens, UniProt O43186 1-299); conditions: protein: recombinant; tags: N-terminal GST; dsDNA, one strand shown
In short: as §1

[18] = target: ETV1 (Homo sapiens, UniProt P50549 1-477); conditions: protein: recombinant; tags: N-terminal GST; dsDNA, one strand shown
In short: as §1

Sequence of HSF1 (Q00613 whole entry): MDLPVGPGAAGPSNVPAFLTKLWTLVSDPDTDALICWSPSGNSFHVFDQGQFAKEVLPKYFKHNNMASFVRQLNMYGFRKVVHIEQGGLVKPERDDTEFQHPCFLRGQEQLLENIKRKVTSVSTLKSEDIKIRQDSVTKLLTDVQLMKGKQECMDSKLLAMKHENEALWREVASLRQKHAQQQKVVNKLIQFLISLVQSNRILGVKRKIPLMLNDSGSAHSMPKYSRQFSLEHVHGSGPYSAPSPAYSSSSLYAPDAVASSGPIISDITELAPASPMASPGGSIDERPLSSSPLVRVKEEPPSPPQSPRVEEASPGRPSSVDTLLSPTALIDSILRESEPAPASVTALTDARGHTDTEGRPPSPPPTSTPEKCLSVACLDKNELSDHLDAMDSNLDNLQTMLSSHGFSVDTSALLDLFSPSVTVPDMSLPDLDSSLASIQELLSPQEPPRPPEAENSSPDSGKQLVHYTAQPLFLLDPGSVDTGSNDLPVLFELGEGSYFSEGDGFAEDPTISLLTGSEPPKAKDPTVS
Sequence of CRX (O43186 whole entry): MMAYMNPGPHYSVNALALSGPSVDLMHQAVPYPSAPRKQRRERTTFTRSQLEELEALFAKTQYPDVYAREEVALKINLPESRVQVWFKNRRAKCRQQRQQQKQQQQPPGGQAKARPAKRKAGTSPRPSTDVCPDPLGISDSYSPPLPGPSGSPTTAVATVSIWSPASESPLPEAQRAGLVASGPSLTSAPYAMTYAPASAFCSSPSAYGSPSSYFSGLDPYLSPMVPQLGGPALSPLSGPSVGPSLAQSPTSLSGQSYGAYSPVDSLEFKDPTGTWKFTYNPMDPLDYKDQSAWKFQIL
Sequence of ELF4 (Q99607 whole entry): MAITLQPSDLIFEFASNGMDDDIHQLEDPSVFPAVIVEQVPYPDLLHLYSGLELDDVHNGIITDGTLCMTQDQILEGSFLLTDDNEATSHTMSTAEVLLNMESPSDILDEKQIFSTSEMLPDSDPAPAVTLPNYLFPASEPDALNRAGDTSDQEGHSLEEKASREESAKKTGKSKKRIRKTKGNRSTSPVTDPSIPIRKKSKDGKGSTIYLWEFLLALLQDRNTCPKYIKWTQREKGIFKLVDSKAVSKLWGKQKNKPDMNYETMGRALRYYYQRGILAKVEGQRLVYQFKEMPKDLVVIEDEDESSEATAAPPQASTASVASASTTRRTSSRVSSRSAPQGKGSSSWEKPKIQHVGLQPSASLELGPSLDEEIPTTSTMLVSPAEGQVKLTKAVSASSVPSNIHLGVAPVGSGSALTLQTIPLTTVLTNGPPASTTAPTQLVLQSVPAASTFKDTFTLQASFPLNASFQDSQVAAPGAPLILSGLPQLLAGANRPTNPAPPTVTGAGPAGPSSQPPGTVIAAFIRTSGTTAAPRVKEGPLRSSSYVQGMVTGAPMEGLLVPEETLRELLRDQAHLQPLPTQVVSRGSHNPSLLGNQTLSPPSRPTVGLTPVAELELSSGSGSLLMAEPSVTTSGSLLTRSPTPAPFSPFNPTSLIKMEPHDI
Sequence of ETV5 (P41161 whole entry): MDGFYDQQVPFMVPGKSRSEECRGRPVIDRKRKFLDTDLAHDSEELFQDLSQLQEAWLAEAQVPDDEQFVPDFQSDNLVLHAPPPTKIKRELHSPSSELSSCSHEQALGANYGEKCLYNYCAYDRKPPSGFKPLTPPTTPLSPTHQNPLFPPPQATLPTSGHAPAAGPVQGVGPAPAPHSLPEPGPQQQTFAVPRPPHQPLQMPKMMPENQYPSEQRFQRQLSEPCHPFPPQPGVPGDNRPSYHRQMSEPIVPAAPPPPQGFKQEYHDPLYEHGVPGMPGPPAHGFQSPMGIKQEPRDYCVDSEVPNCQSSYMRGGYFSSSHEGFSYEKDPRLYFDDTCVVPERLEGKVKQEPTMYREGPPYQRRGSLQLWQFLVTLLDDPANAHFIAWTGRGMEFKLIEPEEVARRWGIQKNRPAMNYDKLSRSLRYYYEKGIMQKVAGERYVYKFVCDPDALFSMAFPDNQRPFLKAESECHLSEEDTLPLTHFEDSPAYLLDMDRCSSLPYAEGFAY
Sequence of ELF1 (P32519 whole entry): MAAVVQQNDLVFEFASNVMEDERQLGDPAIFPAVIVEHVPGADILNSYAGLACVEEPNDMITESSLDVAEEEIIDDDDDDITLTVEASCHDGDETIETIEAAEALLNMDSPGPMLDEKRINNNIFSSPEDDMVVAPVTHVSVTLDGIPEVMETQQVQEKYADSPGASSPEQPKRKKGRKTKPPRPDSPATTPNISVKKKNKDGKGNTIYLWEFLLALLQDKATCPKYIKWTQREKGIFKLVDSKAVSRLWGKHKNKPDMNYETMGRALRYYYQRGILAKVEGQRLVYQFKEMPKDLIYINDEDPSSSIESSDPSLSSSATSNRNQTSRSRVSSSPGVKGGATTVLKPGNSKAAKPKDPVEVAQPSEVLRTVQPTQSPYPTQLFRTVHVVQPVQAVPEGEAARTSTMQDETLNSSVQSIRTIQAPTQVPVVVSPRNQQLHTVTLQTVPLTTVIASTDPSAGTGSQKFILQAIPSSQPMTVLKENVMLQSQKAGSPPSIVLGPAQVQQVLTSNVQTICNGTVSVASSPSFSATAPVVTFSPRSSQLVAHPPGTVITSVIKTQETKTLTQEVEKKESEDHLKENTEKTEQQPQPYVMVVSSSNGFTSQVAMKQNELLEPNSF
Sequence of ETV1 (P50549 whole entry): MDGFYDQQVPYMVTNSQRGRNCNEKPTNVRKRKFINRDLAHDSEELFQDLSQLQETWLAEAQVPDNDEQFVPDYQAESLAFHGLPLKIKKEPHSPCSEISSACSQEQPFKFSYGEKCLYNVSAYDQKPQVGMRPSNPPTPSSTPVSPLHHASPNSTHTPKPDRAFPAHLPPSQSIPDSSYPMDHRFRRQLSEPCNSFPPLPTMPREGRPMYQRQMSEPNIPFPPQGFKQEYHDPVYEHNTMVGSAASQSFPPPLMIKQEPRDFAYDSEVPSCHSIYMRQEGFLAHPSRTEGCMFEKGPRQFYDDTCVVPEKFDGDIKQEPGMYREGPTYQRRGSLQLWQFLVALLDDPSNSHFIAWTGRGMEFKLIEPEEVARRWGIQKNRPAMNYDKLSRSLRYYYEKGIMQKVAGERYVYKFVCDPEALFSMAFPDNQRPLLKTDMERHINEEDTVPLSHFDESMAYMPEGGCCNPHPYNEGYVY
Sequence of SPIB (Q01892 whole entry): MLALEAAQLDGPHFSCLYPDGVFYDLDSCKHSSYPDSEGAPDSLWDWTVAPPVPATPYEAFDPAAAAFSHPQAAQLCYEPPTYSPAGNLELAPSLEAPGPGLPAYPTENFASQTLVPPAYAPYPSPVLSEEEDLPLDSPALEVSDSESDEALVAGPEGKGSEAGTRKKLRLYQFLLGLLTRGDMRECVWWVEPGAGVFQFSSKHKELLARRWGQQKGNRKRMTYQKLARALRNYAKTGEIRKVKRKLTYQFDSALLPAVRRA

Sequence	binding signal [1]	binding signal [2]	binding signal [3]	binding signal [4]	binding signal [5]	binding signal [6]	binding signal [7]	binding signal [8]	binding signal [9]	binding signal [10]	binding signal [11]	binding signal [12]	binding signal [13]	binding signal [14]	binding signal [15]	binding signal [16]	binding signal [17]	binding signal [18]
CTTGAA	1.16 fold enrichment (6-mer frequency, TF over GST control)	1.24 fold enrichment (6-mer frequency, TF over GST control)	1.09 fold enrichment (6-mer frequency, TF over GST control)	1.12 fold enrichment (6-mer frequency, TF over GST control)	1.2 fold enrichment (6-mer frequency, TF over GST control)	1.18 fold enrichment (6-mer frequency, TF over GST control)	1.13 fold enrichment (6-mer frequency, TF over GST control)	1.17 fold enrichment (6-mer frequency, TF over GST control)	1.05 fold enrichment (6-mer frequency, TF over GST control)	1.09 fold enrichment (6-mer frequency, TF over GST control)	1.26 fold enrichment (6-mer frequency, TF over GST control)	1.09 fold enrichment (6-mer frequency, TF over GST control)	1.19 fold enrichment (6-mer frequency, TF over GST control)	1.22 fold enrichment (6-mer frequency, TF over GST control)	1.11 fold enrichment (6-mer frequency, TF over GST control)	1.08 fold enrichment (6-mer frequency, TF over GST control)	1.16 fold enrichment (6-mer frequency, TF over GST control)	1.09 fold enrichment (6-mer frequency, TF over GST control)
TTGAGG	1.23 fold enrichment (6-mer frequency, TF over GST control)	1.09 fold enrichment (6-mer frequency, TF over GST control)	1.16 fold enrichment (6-mer frequency, TF over GST control)	1.06 fold enrichment (6-mer frequency, TF over GST control)	1.08 fold enrichment (6-mer frequency, TF over GST control)	1.11 fold enrichment (6-mer frequency, TF over GST control)	1.27 fold enrichment (6-mer frequency, TF over GST control)		1.06 fold enrichment (6-mer frequency, TF over GST control)	1.09 fold enrichment (6-mer frequency, TF over GST control)	1.01 fold enrichment (6-mer frequency, TF over GST control)	1.26 fold enrichment (6-mer frequency, TF over GST control)	1.13 fold enrichment (6-mer frequency, TF over GST control)	1.23 fold enrichment (6-mer frequency, TF over GST control)	1.1 fold enrichment (6-mer frequency, TF over GST control)	1.05 fold enrichment (6-mer frequency, TF over GST control)	1.02 fold enrichment (6-mer frequency, TF over GST control)	1.06 fold enrichment (6-mer frequency, TF over GST control)
